High-throughput results (PubChem)
Only some compounds are listed: those with a hit (about 3.6% of all), similar ones and a draw of the others.
BoNT-F LC inh = BoNT/F light chain protease inhibitors, primary screen, biochemical, flow cytometry, MLPCN library. Botulinum neurotoxin type F light chain protease (Clostridium botulinum). Multiplex microsphere protease cleavage assay. actives 0.22% (n = 360,000). inhibition, % at 10 µM. AID 588497, 2011; in the data active = inhibition above about 35%, passing the limit was not always enough; inconclusive = no clear call, values can overlap the other calls
Bead autofluor = flagged as autofluorescent in microsphere protease counterscreen; compound autofluorescence counterscreen, microsphere flow cytometry; stronger effect = higher value; fluorescence intensity (test concentration not listed); actives 3.1% (n = 360,000); AID 624483; in the data active = fluorescence intensity above about 16000; inconclusive = no clear call, values can overlap the other calls
MazF activator = activators of E. coli MazEF toxin-antitoxin RNase, primary screen, biochemical, fluorescence, uHTS. AID 504720, 2011. activation, % at 20 µM. Endoribonuclease toxin MazF (Escherichia coli (strain K12)), P0AE70. actives 0.32% (n = 350,000). FAM/BHQ RNA-DNA oligo cleavage fluorescence, 5 h; in the data active = activation above about 50%
Target sequence (P0AE70 whole entry, looked up): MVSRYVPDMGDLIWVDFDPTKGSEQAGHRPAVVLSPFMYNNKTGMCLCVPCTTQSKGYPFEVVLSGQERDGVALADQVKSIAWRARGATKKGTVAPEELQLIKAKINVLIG
BoNT A protease = BoNT/A light chain protease inhibitors, primary screen, biochemical, flow cytometry, MLPCN library; Botulinum neurotoxin type A light chain protease (Clostridium botulinum A str. ATCC 3502); multiplex microsphere protease substrate cleavage; inhibition, % at 10 µM; actives 0.17% (n = 360,000); AID 588499, 2011
Anthrax LF inh2 = Bacillus anthracis LF protease inhibitors, primary screen, biochemical, multiplex microsphere, MLPCN library; AID 588501, 2011; actives 0.12% (n = 360,000); multiplex microsphere protease cleavage assay; inhibition, % at 10 µM
Each line names hits and unclear results; the compound was inactive in the other large screens. Rule as the data show it, unless noted: active = inhibition above about 30%; inconclusive = no clear call, values can overlap the other calls; inactive = below that.

CCC(=O)Nc1nnc(SCc2ccccc2F)s1	none
COc1ccc(CC(NC(C)=O)C(=O)NC2CCN(C(=O)Nc3ccccc3Cl)CC2)cc1OC (stereo not given)	none
CC(=O)c1ccc(NS(=O)(=O)c2ccccc2)cc1	Bead autofluor 21657
Cc1cc2c(cc1C)[n+](C)cn2CC(O)COCc1ccccc1 (stereo not given)	Bead autofluor 22173
COc1ccc(-c2coc3c(C(=O)Nc4cccnc4)cccc23)c(C)c1	none (no result: MazF activator)
Cn1c(COc2ccccc2)nnc1SCc1nc2ccccc2[nH]1	none
CN(C)c1ccc(CNC(=O)C2Cc3c(-c4cccc(C(N)=O)c4)ccnc3O2)cc1 (stereo not given)	none (no result: MazF activator)
Nc1c(S(=O)(=O)c2ccccc2)c2nc3ccccc3nc2n1/N=C/c1cccc(O)c1	BoNT-F LC inh inconclusive
O=C(Nc1cc(C(F)(F)F)ccc1N1CCOCC1)c1cccc(S(=O)(=O)N2CCOCC2)c1	none
CCCNC(=O)c1cc(C2CCCCN2C(=O)c2ccc(C#N)cc2)on1 (stereo not given)	none (no result: MazF activator)
CCc1c(C)c2ccc(O)c(CN(C)C)c2oc1=O	Bead autofluor 22113
NS(=O)(=O)c1cccc(NC(=O)CN2CCc3ccccc32)c1	none
O=C(c1ccc(CNS(=O)(=O)c2cccc(C(F)(F)F)c2)cc1)N1CCOCC1	Bead autofluor 22700, BoNT A protease inconclusive
CC(=O)Oc1c(/C=C(\C#N)C(N)=O)[nH]c2ccccc12	MazF activator 596.7
CCN(CC)CCNC(=O)C(C)c1nn(CC)c(=O)c2ccccc12 (stereo not given)	Bead autofluor 22461
COC(=O)COc1cccc(NC(=O)COc2ccccc2)c1	none
Fc1ccccc1-c1nnc2c3ccccc3nc(N3CCOCC3)n12	Bead autofluor 19272
CCOC(=O)CCCCCNC(=O)c1ccc(F)cc1F	none
COc1cc(S(=O)(=O)NC2CCCC2)ccc1F	Bead autofluor 16811
CC[C@]12c3[nH]c4cc(-c5ccco5)ccc4c3CCN1C(=O)[C@@H](CC(=O)NC/C=C(\C)CCC=C(C)C)C[C@@H]2C(=O)N1CCN(C(=O)C2CC2)CC1	none
c1ccc(-n2cnc3cc(NCc4cccs4)ccc32)cc1	Bead autofluor 23254, BoNT A protease inconclusive
CCCCn1c(SCC(=O)Nc2nnc(CC)s2)nc2c1c(=O)n(C)c(=O)n2C	Bead autofluor 21466, BoNT A protease inconclusive
CCCCOC(=O)C1=C(C)Nc2ncnn2C1c1ccc(OCC)c(OC)c1 (stereo not given)	Bead autofluor 19529
COc1ccccc1CN1C[C@@H]2C[C@@H](c3cccc(C)c3)N3CCC[C@@]23C1=O	none
O=C(CNC(=O)c1ccccc1F)OCCCOC(=O)CNC(=O)c1ccccc1F	Bead autofluor 30957
CCn1c(SCC(=O)N/N=C/C=C\c2ccccc2[N+](=O)[O-])nnc1-c1ccccc1	Bead autofluor 16357
CC(NC(=O)c1ccccc1Br)c1nnc(SCc2ccc([N+](=O)[O-])cc2)n1C (stereo not given)	Bead autofluor 19315
CCn1c(NC(=O)c2ccc(F)cc2)c2ccccc2nc1=O	Bead autofluor 19832
O=C(Nc1ccccc1)N1CCCC1	Bead autofluor 23605
COc1cc(N=Nc2ccc(Br)cc2)cc(C=O)c1O	none
CCOc1ccc2ccccc2c1C(=O)N1CCN(c2ccccc2)CC1	Bead autofluor 21404
Nc1cc(N)nc(SCC(=O)N2CCCCC2)n1	none
O=C(CSCc1ccccc1)Nc1ccc2c(c1)OCO2	BoNT-F LC inh inconclusive
CC1(C)CC(=O)C(C(c2ccco2)C2C(=O)CC(C)(C)CC2=O)C(=O)C1	Bead autofluor 23157
C=CCN(CC=C)c1ncnc2[nH]ncc12	none
CC1CN(C(=O)/C(=C/c2ccco2)NC(=O)c2ccccc2)CC(C)O1 (stereo not given)	none
COc1cc(-c2cn[nH]c2N)cc(OC)c1OC	Bead autofluor 21444, BoNT A protease inconclusive
O=S(=O)(c1ccccc1)c1cnc(-c2cccnc2)nc1-c1ccc(Cl)cc1Cl	none
CC1(C)NC(=O)N(CCOCCOc2cccc(Oc3ccccc3)c2)C1=O	none
CCOC(=O)C1=C(N)Oc2cc(C)oc(=O)c2C12C(=O)N1c3c(cccc32)C(C)=CC1(C)C (stereo not given)	Bead autofluor 21518
CCOc1ccc(N=C(NC#N)SCC(=O)NC2CC2)cc1	Bead autofluor 23167, BoNT A protease inconclusive
CCCCN1C(=O)C(=O)NC[C@@H]1Cc1ccc(O)cc1	none (no result: MazF activator)
O=C(CCC(=O)N1CCOCC1)NCCc1ccccc1	none
CC1=CCC(C(=O)O)(C(=O)N/N=C/c2cccs2)C(c2ccc([N+](=O)[O-])cc2)C1 (stereo not given)	Bead autofluor 21132
CCN1CCN(Cc2oc(CO)cc(=O)c2O)CC1	Bead autofluor 19271, BoNT A protease inconclusive
COc1ccccc1NC(=O)CSc1nc2nc(C)cc(C)c2c(=O)[nH]1	MazF activator 51
COCCn1c(SCC(=O)NCCCN2CCCC2=O)nc2sc3c(c2c1=O)CCCC3	none
CC(C)CNC(=O)c1ccccc1NC(=O)CN(c1ccc2c(c1)OCCO2)S(C)(=O)=O	none
COc1ccc(C2C(C(=O)c3cccs3)=C(O)C(=O)N2c2nnc(C)s2)cc1OC (stereo not given)	MazF activator 69.0
CCCCc1cc(=O)oc2c(CN(C)C)c(O)c(Cl)cc12	Bead autofluor 23705
O=C(Nc1ccc2c(c1)OCCO2)c1cc(-c2ccccc2)nc2ccccc12	Bead autofluor 24974, BoNT A protease inconclusive
C=CCNc1ncnc2c1ncn2[C@H]1CN(Cc2ccc3c(c2)OCO3)C[C@@H](CO)O1	none (no result: MazF activator)
O=C(Nn1cnnc1)c1cc2cc(Br)ccc2oc1=O	Bead autofluor 23909
Cc1cccc(Cn2cnc3c(nnn3Cc3ccccc3F)c2=O)c1	Bead autofluor 22956
O=[N+]([O-])c1ccc(N2CCN(S(=O)(=O)c3ccc(Cl)cc3)CC2)cc1NCC1CCCO1 (stereo not given)	Bead autofluor 16643
CCC1CCCCN1C(=O)c1ccc(OC2CCN(C(=O)CCOC)CC2)cc1 (stereo not given)	none
O=S(=O)(Cc1ccccc1)NCc1ccccn1	Bead autofluor 21025
CC1(C(=O)NS(=O)(=O)C2CC2)CCCN(C(=O)c2ccccc2)C1 (stereo not given)	none (no result: MazF activator)
CN1OC[C@@H]2CN(C(=O)CCc3ccccc3)[C@H](c3ccc(N4CCCCC4)cc3)C[C@@H]21	none (no result: MazF activator)
O=C(C1CSC2(c3ccc(F)cc3)CCC(=O)N12)N1CCCCCC1 (stereo not given)	Bead autofluor 20230
